Some test systems named below: DU-145 prostate; K-562 leukemia; MALME-3M melanoma; MDA-MB-231 breast; RXF 393 renal; SF-268 CNS; SF-295 CNS; SF-539 CNS; UACC-257 melanoma; M14 melanoma.
What all share (experiment): NCI-60 one-dose screen, 48 h (100 = growth as untreated, 0 = no growth, -100 = all killed)
Conditions in all cases: 10 µM unless noted

Each structure is given as a SMILES string. This is part of a sample that, as a whole, favours compounds with a hit. Of some 83,000 tested, about 20% had one in any assay.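 Assay: single dose, 48 h. Readout: percent growth (0 = no net growth; negative = cell death). Active: <10.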 Values without a mark were called inactive. Calls of active or inactive are those of the source.

As to `NC(=NCCCOc1ccc(F)cc1)Nc1ccc(Cl)cc1`, the growth is 25% in the assay on DU-145 prostate; 64.7% with K-562 leukemia; 54.6% with MALME-3M melanoma; 53.7% in the assay on MDA-MB-231 breast; 73.6% with RXF 393 renal; 49.9% in the assay with SF-268 CNS. The growth in the assay on SF-295 CNS is 47.5%; in the assay with SF-539 CNS it was 59.7%; with UACC-257 melanoma, 13.4%; in the assay on M14 melanoma it was 52.7%.
On to `Cn1ccnc1C(=O)/C=C/c1ccc(CC(=O)Nc2ccc(F)cc2)cc1`, for which the growth was -15.6% (active) in the assay with DU-145 prostate; 5.72% (active) with K-562 leukemia; 90.4% in the assay on MALME-3M melanoma; 30.1% in the assay on MDA-MB-231 breast; 35.6% in the assay with RXF 393 renal; 10% in the assay on SF-268 CNS. The growth was 37.1% in the assay on SF-295 CNS, 2.33% (active) in the assay with SF-539 CNS, 85.3% in the assay with UACC-257 melanoma and 81.1% with M14 melanoma.
For the compound `CCOC(=O)c1cc(C(=O)c2ccc(OC)c(OC)c2)n2ccc(/C=C/c3cc[n+](CC(=O)c4ccc(OC)c(OC)c4)cc3)cc12`, the growth is 96.3% in the assay on DU-145 prostate; 78.2% in the assay with K-562 leukemia; 97.3% in the assay with MALME-3M melanoma; 89.4% with MDA-MB-231 breast; 111% in the assay on RXF 393 renal; 99.5% in the assay on SF-268 CNS. Moreover, the growth with SF-295 CNS is 102%; in the assay on SF-539 CNS, 87.3%; in the assay on UACC-257 melanoma it was 98.7%; in the assay with M14 melanoma, 96.9%.
For the compound `CCNC(=O)Oc1ccc(/C(=C(\C)c2ccccc2)c2ccc(OCCN(CC)CC)cc2)cc1`, the growth in the assay on DU-145 prostate is 95.4%; in the assay on K-562 leukemia it was 18.9%; in the assay on MALME-3M melanoma, 81.1%; in the assay with MDA-MB-231 breast, 87.2%; with RXF 393 renal, 70.6%; with SF-268 CNS, 80.1%. In addition, the growth was 43.5% in the assay on SF-295 CNS, 60.9% in the assay with SF-539 CNS, -0.741% (active) in the assay on UACC-257 melanoma and 39.7% with M14 melanoma.
`C=C1C(=O)O[C@H]2[C@H]1CC/C(COC(=O)NCc1c[nH]c3ccc(F)cc13)=C\CC[C@@]1(C)O[C@@H]21`: the growth in the assay with DU-145 prostate was -62.9% (active); in the assay on K-562 leukemia, 1.89% (active); with MALME-3M melanoma it was -68.8% (active); in the assay with MDA-MB-231 breast, -57.5% (active); in the assay with RXF 393 renal, -88.5% (active); in the assay with SF-268 CNS, 36%. Besides, the growth was 61.2% in the assay on SF-295 CNS, -52.6% (active) with SF-539 CNS, 14.3% in the assay on UACC-257 melanoma and -50.8% (active) in the assay on M14 melanoma.
For the compound `CCOc1cccc(-c2nc(N)nc(Nc3ccccc3SSc3ccccc3Nc3nc(N)nc(-c4cccc(OCC)c4)n3)n2)c1`, the growth in the assay with DU-145 prostate is 83.9%; in the assay with K-562 leukemia, 68.9%; with MALME-3M melanoma, 97%; in the assay on MDA-MB-231 breast, 51.7%; with RXF 393 renal, 92.4%; in the assay on SF-268 CNS it was 25.1%. For the same compound, the growth in the assay with SF-295 CNS was 5.56% (active); with SF-539 CNS it was 93.2%; with UACC-257 melanoma it was 118%; in the assay with M14 melanoma, 69.4%.
For `C=C(C)[C@@H]1CC[C@]2(C(=O)N3CCN(C)CC3)CC[C@]3(C)[C@H](CC[C@@H]4[C@@]5(C)C/C(=C/c6ccncc6)C(=O)C(C)(C)[C@@H]5CC[C@]43C)[C@@H]12`, the growth in the assay with DU-145 prostate was 72.7%; in the assay with K-562 leukemia it was 21%; with MALME-3M melanoma, 62%; in the assay with MDA-MB-231 breast, 74.3%; in the assay with RXF 393 renal it was 49.4%; in the assay on SF-268 CNS it was 62.3%. The growth in the assay on SF-295 CNS was 75.2%; in the assay with SF-539 CNS it was 73.4%; in the assay with UACC-257 melanoma it was 56.9%; with M14 melanoma it was 68.5%.
On to `COc1cc(C2=C(c3cn(C)c4ccccc34)COC2=O)cc(OC)c1OC`, for which the growth with DU-145 prostate is 19.9%; in the assay on K-562 leukemia, 6.17% (active); with MALME-3M melanoma, 44.5%; with MDA-MB-231 breast, 22.5%; in the assay on RXF 393 renal, -21% (active); with SF-268 CNS it was 25.8%. Moreover, the growth in the assay on SF-295 CNS is -5.22% (active); in the assay on SF-539 CNS it was -19.7% (active); in the assay on UACC-257 melanoma it was 67.4%; in the assay with M14 melanoma it was -13.9% (active).
For the compound `COc1ccc2nc(-c3ccc(-c4noc(-c5cc(OC)c(OC)c(OC)c5)n4)cc3)[nH]c2c1`, the growth in the assay with DU-145 prostate is 57.4%; in the assay with K-562 leukemia, 14.7%; in the assay with MALME-3M melanoma it was -33% (active); in the assay with MDA-MB-231 breast it was 41.4%; with RXF 393 renal it was 58.2%; in the assay with SF-268 CNS, 50.5%. The growth with SF-295 CNS was 83.3%; in the assay with SF-539 CNS, -24.4% (active); in the assay on UACC-257 melanoma, 102%; in the assay on M14 melanoma it was 63%.
As for `COc1cc2c(c(OC)c1OC)CCC(c1cccc(NC(=O)c3cccc(Br)c3)c1)O2` (stereo not given), the growth with DU-145 prostate is 91.9%; with K-562 leukemia it was 88%; with MALME-3M melanoma it was 100%; in the assay with MDA-MB-231 breast, 92.6%; in the assay with RXF 393 renal, 87.6%; in the assay with SF-268 CNS, 87.1%. Further, the growth is 92.5% in the assay with SF-295 CNS, 97.7% with SF-539 CNS, 81.6% in the assay on UACC-257 melanoma and 90.5% in the assay with M14 melanoma.
On to `CCOC(=O)c1cc(C(=O)c2ccc(OC)c(OC)c2)n2c1ccc1ccccc12`, for which the growth is 109% in the assay with DU-145 prostate; 86.8% with K-562 leukemia; 93.8% in the assay with MALME-3M melanoma; 66.9% with MDA-MB-231 breast; 95.7% in the assay on RXF 393 renal; 81% in the assay on SF-268 CNS. The growth in the assay with SF-295 CNS was 96.9%; with SF-539 CNS, 99.9%; in the assay with UACC-257 melanoma it was 107%; with M14 melanoma, 102%.
As to `CCCC/C=N/NC(=S)NCc1ccccc1`, the growth in the assay on DU-145 prostate was 106%; with K-562 leukemia, 91.7%; in the assay on MALME-3M melanoma, 97%; in the assay on MDA-MB-231 breast, 98.8%; in the assay on RXF 393 renal, 106%; in the assay with SF-268 CNS it was 102%. In addition, the growth in the assay with SF-295 CNS is 102%; in the assay on SF-539 CNS, 94%; in the assay with UACC-257 melanoma it was 91.2%; in the assay on M14 melanoma, 87.4%.
Turning to `CC(=O)Nc1ccc(-n2cnc3cc(-c4ccc(OCCN5CCCCC5)cc4)ccc32)cc1`, the growth with DU-145 prostate was 89.3%; in the assay with K-562 leukemia, 1.57% (active); in the assay on MALME-3M melanoma it was 77.5%; with MDA-MB-231 breast, 76.1%; in the assay on RXF 393 renal, 80.4%; in the assay on SF-268 CNS it was 84.1%. In addition, the growth with SF-295 CNS was 96.7%; in the assay on SF-539 CNS, 14.4%; in the assay on UACC-257 melanoma, 108%; with M14 melanoma, 47.1%.

Values taken from PubChem BioAssay (NCI).
